# Data published in the supplement of paper PMC3545927.
# This is one part of the list. No count for the full screen is at hand.
# Molecular target: furin, P09958
# Test: furin cleavage Z-score vs untreated control; higher = more cleavage, active = 3.5 or more, inactive = 1 or less, 8 variable residues between constant flanks
# Method in brief: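 Reactions of 0.01 ml ran for 7.5, 15 or 30 min in 50 mM HEPES pH 7.5 with CaCl2 and NaCl, at 1:10 enzyme:substrate. In them, purified furin acted on bead-held 8-mer peptides fused to a cDNA oligonucleotide. The cleavage Z-score was obtained by lowess-adjusting log sequencing counts of released DNA against furin-free reactions and scaling by median absolute deviation.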
# Sequence of furin, P09958 (P09958 whole entry): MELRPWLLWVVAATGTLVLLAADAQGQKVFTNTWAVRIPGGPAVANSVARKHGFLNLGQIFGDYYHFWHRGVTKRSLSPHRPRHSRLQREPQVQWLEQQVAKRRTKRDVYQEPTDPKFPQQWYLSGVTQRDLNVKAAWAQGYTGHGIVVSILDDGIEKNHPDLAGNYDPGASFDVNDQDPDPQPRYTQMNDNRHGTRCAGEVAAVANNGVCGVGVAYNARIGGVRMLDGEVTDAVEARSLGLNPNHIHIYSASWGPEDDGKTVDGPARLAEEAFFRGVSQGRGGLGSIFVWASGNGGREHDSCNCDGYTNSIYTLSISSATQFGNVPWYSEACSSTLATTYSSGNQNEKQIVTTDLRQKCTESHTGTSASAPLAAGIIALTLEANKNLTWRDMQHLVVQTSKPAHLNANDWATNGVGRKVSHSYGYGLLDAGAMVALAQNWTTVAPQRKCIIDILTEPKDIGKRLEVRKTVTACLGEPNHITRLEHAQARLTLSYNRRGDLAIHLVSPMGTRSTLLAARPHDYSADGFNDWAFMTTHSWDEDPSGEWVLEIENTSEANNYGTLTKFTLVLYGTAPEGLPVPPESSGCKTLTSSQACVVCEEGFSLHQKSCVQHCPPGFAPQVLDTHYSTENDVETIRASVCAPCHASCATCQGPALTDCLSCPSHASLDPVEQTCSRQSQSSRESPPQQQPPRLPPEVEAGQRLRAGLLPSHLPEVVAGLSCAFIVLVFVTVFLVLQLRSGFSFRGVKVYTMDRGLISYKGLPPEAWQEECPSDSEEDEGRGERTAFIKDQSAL
Sequence,furin cleavage Z-score (7.5 min),furin cleavage Z-score (15 min),furin cleavage Z-score (30 min)
CAMGECSQHLAGNASASA [HC1696],2.31,0.612 (inactive),1.45
CAVVCCGMSYAGNASASA [HC102],-1.2 (inactive),-0.443 (inactive),-0.831 (inactive)
CAGACYSIEPAGNASASA [HC1595],-0.464 (inactive),-0.533 (inactive),-1.27 (inactive)
CADVMEECSQAGNASASA [HC1810],0.0621 (inactive),0.463 (inactive),-0.158 (inactive)
CAEVVTSDWVAGNASASA [HC2211],-1.36 (inactive),-1.03 (inactive),-1.22 (inactive)
CAFLLALLSCAGNASASA [HC249],-0.759 (inactive),-1.73 (inactive),-0.995 (inactive)
CAHAVGIFRAAGNASASA [HC748],-0.783 (inactive),-0.538 (inactive),0.453 (inactive)
CAHANRTGRAAGNASASA [FS-130],3.34,5.9 (active),5.93 (active)
CAVVCCSPSYAGNASASA [HC2059],0.343 (inactive),0.71 (inactive),-0.572 (inactive)
CANTNGSWHLAGNASASA [HC368],-0.455 (inactive),0.77 (inactive),-0.519 (inactive)
CARRQPIPKAAGNASASA [HC191],-0.467 (inactive),-0.696 (inactive),-2.34 (inactive)
CARRGRAARHAGNASASA [FS-1609],7.16 (active),6.27 (active),7.79 (active)
CARRGRPGLKAGNASASA [FS-2066],-0.499 (inactive),-1.08 (inactive),-0.201 (inactive)
CARRGRAGSDAGNASASA [FS-2065],-0.603 (inactive),-0.507 (inactive),-0.432 (inactive)
CAEDAASLRAAGNASASA [HC1536],1.18,0.0869 (inactive),0.0662 (inactive)
CARRKRYAEHAGNASASA [FS-3056],8.67 (active),11.2 (active),9.71 (active)
CARDPRAAIQAGNASASA [FS-2905],-0.00694 (inactive),-0.144 (inactive),0.0435 (inactive)
CARKARYAIQAGNASASA [FS-1901],1.15,3.07,5.59 (active)
CARKARWLRAAGNASASA [FS-2262],8.22 (active),9.39 (active),8.11 (active)
CAVVCCSMSAAGNASASA [HC2083],0.0703 (inactive),-1.17 (inactive),-0.85 (inactive)
CAGGWVAAQLAGNASASA [HC1067],-0.864 (inactive),-1.6 (inactive),0.105 (inactive)
CAVVVATDALAGNASASA [HC877],-0.345 (inactive),-0.967 (inactive),-0.904 (inactive)
CARRKRCMRHAGNASASA [FS-2295],6.23 (active),8.55 (active),6.72 (active)
CARRKRKVLHAGNASASA [FS-2515],1.78,1.49,4.34 (active)
CAREIRSEEPAGNASASA [FS-2005],0.429 (inactive),-0.412 (inactive),-0.762 (inactive)
CARVQRMAEHAGNASASA [FS-2841],2.56,3.98 (active),4.15 (active)
CARRKRYAIQAGNASASA [FU8],8.03 (active),11.3 (active),11.2 (active)
CARCRKSCEHAGNASASA [FS-1997],-0.455 (inactive),-0.923 (inactive),0.798 (inactive)
CARRKRYAIQAGNASASA [FS-3205],8.13 (active),11.7 (active),10.8 (active)
CARRKRKKKHAGNASASA [FS-1777],-0.226 (inactive),0.662 (inactive),2.03
